Over roughly 33,000 sequences, “e-score” has its median near -0.037; the highest 2% begin near 0.34. This is one part of a sample in which the highest values are shown more often than they occur.

For this experiment, the target named is T1, GST-Rok (full length) (Bacillus subtilis subsp. subtilis str. …, UniProt O34857 1-191).
T1 sequence: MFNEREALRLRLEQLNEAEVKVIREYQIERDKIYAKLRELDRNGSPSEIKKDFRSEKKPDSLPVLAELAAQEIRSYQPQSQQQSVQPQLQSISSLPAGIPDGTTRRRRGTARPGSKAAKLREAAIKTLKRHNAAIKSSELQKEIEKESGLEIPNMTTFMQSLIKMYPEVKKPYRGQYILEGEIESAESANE
Nature of the experiment: protein binding microarray; Rok is a gene silencer of Bacillus subtilis; high values mean tight binding. The conditions noted are these: protein: recombinant; tags: GST (pTH5325, pDEST15-Magic modified); dsDNA, one strand shown. The gist of the method:
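Each has a 25-mer constant primer and a 35-mer variable part from a de Bruijn sequence of order 10, covering every non-palindromic 8-mer at least 32 times (palindromic 16). Preference for each 8-mer is given as a rank-based, unitless enrichment score (E-score). Its range runs from 0.5 (most favored) to −0.5 (most disfavored).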
With CGAATCTA, the binding signal is 0.305 E-score.

Regarding CTGCAATA, the binding signal was found to be 0.13 E-score.

With CTACATAC, the binding signal is 0.269 E-score.

Regarding TCGGTAGA, the binding signal is 0.231 E-score.

For the sequence CTACAACA, the binding signal is 0.343 E-score.

Take AGACTGTC: the binding signal was 0.0207 E-score.

On to CTACTAGA, for which the binding signal was 0.32 E-score.

As to ACTTTTAT, the binding signal is 0.355 E-score.

As for GAATCTAC, the binding signal is 0.425 E-score.

On to AAATGTAC, for which the binding signal came out at 0.343 E-score.

ATATATTC: the binding signal came out at 0.34 E-score.

On to ATTTGGCC, for which the binding signal came out at -0.00123 E-score.

Turning to AAACTATG, the binding signal worked out at 0.195 E-score.

Regarding ATTCGAAG, the binding signal worked out at 0.09 E-score.

On to TAGTCTGA, for which the binding signal was 0.148 E-score.

With CCGTTTTA, the binding signal turned out to be 0.0815 E-score.

For ACAACGAC, the binding signal was 0.0795 E-score.

For the sequence ATATATAA, the binding signal is 0.435 E-score.

For the sequence GTTTAGTA, the binding signal is 0.272 E-score.

As to TTCCCCAA, the binding signal is -0.0604 E-score.

For GACTACAA, the binding signal was 0.12 E-score.

As for CGTACTAA, the binding signal came out at 0.217 E-score.

Take CGAACCCG: the binding signal stood at -0.099 E-score.

Consider CGCCCTTA, for which the binding signal is -0.158 E-score.

As for ACCTACCT, the binding signal was 0.271 E-score.

As to CAATATAC, the binding signal stood at 0.34 E-score.

Take ACTATAGG: the binding signal is 0.0843 E-score.

With AATATACA, the binding signal stood at 0.388 E-score.

Regarding TACAAACA, the binding signal came out at 0.369 E-score.

Take CCATGCTA: the binding signal is 0.073 E-score.

Turning to ATTTGGGA, the binding signal came to -0.131 E-score.

CATATGTC: the binding signal was -0.0495 E-score.

For the sequence ACTAATTA, the binding signal came out at 0.438 E-score.

As for AAACTAAT, the binding signal came to 0.332 E-score.

As for ATATTTAC, the binding signal is 0.379 E-score.

As to AGATTTCA, the binding signal is 0.0391 E-score.

Take ACAAACTC: the binding signal was found to be 0.155 E-score.

Regarding TGTAGGAA, the binding signal came out at 0.0806 E-score.

TACCGGTA: the binding signal came out at 0.37 E-score.

Take GCATGCTA: the binding signal is 0.111 E-score.

As for ATATCTAA, the binding signal came to 0.371 E-score.

As to CATTAATA, the binding signal was 0.171 E-score.

Turning to ATTGGTAC, the binding signal was 0.289 E-score.

As to ACTACTCA, the binding signal turned out to be 0.281 E-score.

For the sequence GCTGAAAA, the binding signal turned out to be -0.146 E-score.

As for ATTAACTG, the binding signal is 0.14 E-score.

For AGTAGATG, the binding signal was 0.283 E-score.

Take GGAGTAAA: the binding signal was -0.112 E-score.

As for AGAATCTG, the binding signal was -0.0414 E-score.

Take ATGATAGC: the binding signal was found to be 0.179 E-score.

For the sequence AGAATTCA, the binding signal was 0.0872 E-score.

Regarding CATATGAA, the binding signal was 0.0706 E-score.

Consider CTAGATAC, for which the binding signal came to 0.22 E-score.

In the case of GATTCTAC, the binding signal came to 0.393 E-score.

Consider AACTCAAT, for which the binding signal was found to be 0.296 E-score.

CCTATCAA: the binding signal was 0.161 E-score.

In the case of ACGTATAC, the binding signal was 0.232 E-score.

Regarding AGCTGCCT, the binding signal is -0.125 E-score.

On to GGGATTGA, for which the binding signal was -0.112 E-score.

Turning to ACCTTCTC, the binding signal was found to be -0.145 E-score.

Regarding ACTAGAAG, the binding signal is 0.215 E-score.

Consider AGAAACTA, for which the binding signal came to 0.412 E-score.

On to ATAACTAC, for which the binding signal came to 0.316 E-score.

For the sequence ATTCTACC, the binding signal was 0.442 E-score.

TAATATAA: the binding signal came to 0.236 E-score.

GTATAAAC: the binding signal came out at 0.16 E-score.

Turning to AATATTAC, the binding signal is 0.239 E-score.

In the case of CTATTGTA, the binding signal amounted to 0.381 E-score.

Regarding AACATACG, the binding signal was 0.205 E-score.

Take TCTATAAA: the binding signal is 0.186 E-score.

Regarding CAGTGGTA, the binding signal was 0.258 E-score.

For the sequence AATATCTA, the binding signal worked out at 0.392 E-score.

With GCATATGC, the binding signal turned out to be 0.129 E-score.

For TAGAAGAA, the binding signal amounted to 0.109 E-score.

As to ACTTGTCT, the binding signal was -0.00713 E-score.

In the case of GCGCTTCA, the binding signal is -0.0884 E-score.

For the sequence AAGTATAA, the binding signal amounted to 0.142 E-score.

For ATAACACG, the binding signal came to 0.22 E-score.

Turning to ACTTGTAT, the binding signal is 0.236 E-score.

In the case of AGTCGGAC, the binding signal was -0.171 E-score.

For CGTATCGA, the binding signal amounted to 0.0045 E-score.

ACTTCACT: the binding signal worked out at 0.0809 E-score.

Turning to ACTAATCG, the binding signal is 0.0113 E-score.

Turning to ACTAGTGG, the binding signal worked out at 0.00757 E-score.

For ACGGAAAC, the binding signal is -0.0398 E-score.

Turning to AACTACTA, the binding signal amounted to 0.474 E-score.

For TTATTAAA, the binding signal worked out at 0.168 E-score.

For GGTAGTAC, the binding signal was 0.339 E-score.

Regarding AAATATTA, the binding signal is 0.305 E-score.

Regarding AGATTCGG, the binding signal came to 0.0606 E-score.

GAAAACTC: the binding signal was -0.114 E-score.

For GCTAGTCA, the binding signal stood at -0.0821 E-score.

With AAATACAG, the binding signal turned out to be 0.264 E-score.

In the case of ACTAATAT, the binding signal came out at 0.385 E-score.

For the sequence AATAGTAA, the binding signal was 0.325 E-score.

ATAGTAAG: the binding signal turned out to be 0.282 E-score.

As for ATAGGTCC, the binding signal is 0.123 E-score.

Regarding AATAAACG, the binding signal came to 0.0748 E-score.

With AACGAATT, the binding signal came to 0.325 E-score.

With AGATACTA, the binding signal stood at 0.348 E-score.

For the sequence CCTAGCTA, the binding signal was determined as 0.107 E-score.

Consider GCGATATA, for which the binding signal came out at 0.342 E-score.

As for CAAATTTA, the binding signal amounted to 0.168 E-score.

For TCAGGACA, the binding signal amounted to -0.136 E-score.

As to CCTAGCGA, the binding signal is -0.111 E-score.

As to ACTATAAA, the binding signal was found to be 0.341 E-score.

On to TATGTCGA, for which the binding signal is 0.132 E-score.

With TACTATCA, the binding signal was found to be 0.35 E-score.

As to GTAAAATA, the binding signal was determined as 0.328 E-score.

For AGTTGTGC, the binding signal is 0.157 E-score.

Regarding ACAGCTCT, the binding signal is -0.118 E-score.

Take CCTATATA: the binding signal is 0.123 E-score.

Consider CCTAACTA, for which the binding signal was 0.26 E-score.

For CTTACTAA, the binding signal was determined as 0.222 E-score.

AGCGGTAC: the binding signal was -0.166 E-score.

For the sequence CCGATCCG, the binding signal turned out to be -0.19 E-score.

Take ATTACTAC: the binding signal was determined as 0.355 E-score.

Take AACAGTAA: the binding signal was found to be 0.294 E-score.

In the case of CCCGGCAC, the binding signal was -0.109 E-score.

As to ACCGATAG, the binding signal is 0.0776 E-score.

On to AACTATAA, for which the binding signal was determined as 0.326 E-score.

With AGAGCTAG, the binding signal came to -0.0248 E-score.

For AATTTTAG, the binding signal came to 0.222 E-score.

On to AGACCAAT, for which the binding signal was found to be -0.0485 E-score.

As for ATTTTGCC, the binding signal was 0.0261 E-score.

Turning to ATATTAAG, the binding signal was determined as 0.275 E-score.

As to TACCGAAA, the binding signal was 0.225 E-score.

CAACAGTA: the binding signal was found to be 0.316 E-score.

In the case of GCAGTCTA, the binding signal is 0.0175 E-score.

With GATTCTGC, the binding signal is -0.0394 E-score.

As for ATTATCTG, the binding signal came to 0.284 E-score.

Regarding GAATAGGC, the binding signal is -0.173 E-score.

As to ACCGGTAA, the binding signal stood at 0.255 E-score.

On to ACGAACTG, for which the binding signal was 0.0336 E-score.

On to AAAACGAC, for which the binding signal was -0.0861 E-score.

Consider AGCCAAAT, for which the binding signal was determined as 0.0925 E-score.

Take TGTAGACA: the binding signal is 0.159 E-score.

As for GTATACGA, the binding signal was 0.179 E-score.

Regarding AAACTAGT, the binding signal turned out to be 0.459 E-score.

As for GAACAGTA, the binding signal came to 0.264 E-score.

For the sequence CGTCACAA, the binding signal is -0.0647 E-score.

Consider AAGGTAGT, for which the binding signal was determined as 0.354 E-score.

On to CAATAGAC, for which the binding signal came out at 0.089 E-score.

For ACAACTCA, the binding signal was 0.097 E-score.

As to AAATTATT, the binding signal amounted to 0.296 E-score.

On to CGCCTTCA, for which the binding signal is 0.0118 E-score.

For the sequence ATGAAGTC, the binding signal came out at -0.0225 E-score.

Take CGAAATTA: the binding signal was 0.269 E-score.

Take ACCGCCAC: the binding signal was -0.135 E-score.

On to ATTATAGA, for which the binding signal stood at 0.353 E-score.

Consider AGTATTTC, for which the binding signal was 0.332 E-score.

As to GGTACAAC, the binding signal stood at -0.0759 E-score.

For GTTATCTA, the binding signal came to 0.285 E-score.

In the case of CAGATAGA, the binding signal was 0.172 E-score.

For the sequence AATCTAGT, the binding signal is 0.377 E-score.

With GTACCAGA, the binding signal was -0.0447 E-score.

On to AAAACTCC, for which the binding signal was 0.0005 E-score.

GGTATACA: the binding signal was found to be 0.187 E-score.

On to ATAATACG, for which the binding signal is 0.349 E-score.

For CTACCTAC, the binding signal came out at 0.346 E-score.

Turning to ATCCCAAA, the binding signal was 0.0535 E-score.

As for ATCTGGTC, the binding signal stood at -0.135 E-score.

GTACAACA: the binding signal is 0.0355 E-score.

AATGACCG: the binding signal is -0.0639 E-score.

For the sequence AAACAGCT, the binding signal was 0.0473 E-score.

With GTGGCTGA, the binding signal came out at -0.0523 E-score.

GATAGTAA: the binding signal was determined as 0.406 E-score.

As for AACCTCGC, the binding signal was found to be -0.106 E-score.

AAAATAGA: the binding signal turned out to be 0.325 E-score.

Regarding AGAAGATG, the binding signal was 0.193 E-score.

As to GAATGGCC, the binding signal was found to be -0.15 E-score.

As for GTAATATA, the binding signal was 0.391 E-score.

These data come from article PMC6212790, “How bacterial xenogeneic silencer rok distinguishes foreign from self DNA in its resident genome”.
